Compounds with a hit are over-represented: about 28% of the library has one in this group of screens.
CYP2C19 inh: blocks human cytochrome P450 2C19 | inhibition, % at 5 µM | CYP2C19 Supersomes, luciferin-H EGE luminescence, 30 min | P33261 | actives 21% (n = 96,000);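 active means CYP2C19 inhibition above a set limit at 5 µM in the primary screen, cut at about 50% in these data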
CD11b adhes inh: CD11b/CD18-fibrinogen binding inhibition. K562 CD11b/CD18 adhesion to fibrinogen, ATPlite luminescence; Mn2+ added to activate the integrin. inhibition, % at 10 µM. actives 0.54% (n = 93,000);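 active means primary inhibition of 50% or more at 10 µM, then 40% or more on retest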
CYP2C19 activ: activators of human cytochrome P450 2C19; P33261; recombinant CYP2C19, luciferin-H EGE luminescence; active compounds read high; 0 = fully inhibited enzyme, 1 = untreated enzyme; activation factor at 5 µM; 96,000 tested, under 10 active; AID 1025;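 active means activation factor of at least 2 at 5 µM in the primary screen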
CYP2C9 inh: inhibitors of human CYP2C9. P11712. CYP2C9 Supersomes, luciferin-H conversion, luminescence. inhibition, % at 5 µM. actives 20% (n = 96,000). AID 777;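 active means blocking of liver enzyme CYP2C9 beyond about 50% at 5 µM, limit read from the data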
Target sequence (P11712 whole entry, looked up): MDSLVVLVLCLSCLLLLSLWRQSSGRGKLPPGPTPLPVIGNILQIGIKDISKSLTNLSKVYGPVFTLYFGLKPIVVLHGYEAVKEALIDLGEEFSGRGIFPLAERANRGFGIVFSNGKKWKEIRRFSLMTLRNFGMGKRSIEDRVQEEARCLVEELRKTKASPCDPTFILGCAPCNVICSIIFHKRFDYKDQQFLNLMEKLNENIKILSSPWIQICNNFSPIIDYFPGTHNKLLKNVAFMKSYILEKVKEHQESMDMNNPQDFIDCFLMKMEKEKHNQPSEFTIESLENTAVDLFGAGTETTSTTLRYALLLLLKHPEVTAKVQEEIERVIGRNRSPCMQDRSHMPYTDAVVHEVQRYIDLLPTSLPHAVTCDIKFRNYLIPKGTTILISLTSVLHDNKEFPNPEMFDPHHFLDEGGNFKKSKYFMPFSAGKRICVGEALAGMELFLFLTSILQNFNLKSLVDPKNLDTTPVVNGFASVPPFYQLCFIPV
CYP2C9 activ: activators of human CYP2C9; activation factor at 5 µM; actives 1.4% (n = 96,000); P11712; recombinant CYP2C9, luciferin-H conversion, luminescence; active compounds read high; factor 1 = untreated enzyme, 0 = blocked;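 active means activation factor of 2 or more for CYP2C9 at a 5 µM dose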
Mac1 fbg enh: enhancers of human CD11b/CD18 binding to fibrinogen | P05107+P11215 | K562 CD11b/CD18 adhesion to fibrinogen, ATPlite luminescence | activation, % at 10 µM | actives 0.07% (n = 93,000);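 active means 10 µM primary screen giving 50% or more activity, confirmed by 40% or more on retest at that dose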
Each line names hits and unclear results; the compound was inactive in the other large screens.

COc1ccc(-n2c(O)c(C=Nc3c(C)n(C)n(-c4ccccc4)c3=O)c(=O)[nH]c2=O)cc1	none
Cc1ccc(C(=O)C2(C)N(O)C(C)C(c3cccs3)=[N+]2[O-])cc1 (stereo unspecified)	CYP2C9 inh 56
Cc1ccc(-n2c(-c3cccs3)nc3ccccc3c2=O)cc1	CYP2C9 inh 58
CC1CN=C(Nc2ccc(N(C)C)cc2)S1 (stereo unspecified)	CYP2C19 inh 56
CCOc1cc(C2NCc3ccccc3-n3cccc32)ccc1O (stereo unspecified)	CYP2C19 inh 61, CYP2C9 inh 75
CCCCn1c(O)c(C(CC)=NCCN2CCCCC2)c(=O)[nH]c1=O	none
CC1(C)COC(Nc2cccc(Cl)c2)=N1	CYP2C9 inh 76
CC(C)C/C(=N/O)c1c[nH]c2ccccc12	CYP2C19 inh 77, CYP2C9 inh 59
CC1SC2(CN3CCC2CC3)NC1=O (stereo unspecified)	none
CCC1(CCc2ccncc2)C(=O)NC(=O)NC1=O	none
CCOP(=O)(OCC)C(NC(=O)c1ccc(C)cc1)=C(Cl)Cl	none (no result: CYP2C19 inh, CYP2C19 activ, CYP2C9 inh, CYP2C9 activ)
CCC(C)N1C(=O)/C(=C/c2ccc3c(c2)CCN3CCCCl)C(=O)NC1=S (stereo unspecified)	none (no result: CYP2C19 inh, CYP2C19 activ, CYP2C9 inh, CYP2C9 activ)
CCOC(=O)C1SC2(C(F)(F)F)CC1(O)c1c(C)cc(C)nc1O2 (stereo unspecified)	none
O=C1NC(=O)C(CCc2ccncc2)(C2CCCCC2)C(=O)N1	CYP2C19 inh 64, CYP2C9 inh 70
Cc1ccc2c(CN3CC=C(c4ccccc4)CC3)cc(=O)oc2c1C	none (no result: CYP2C19 inh, CYP2C19 activ, CYP2C9 inh, CYP2C9 activ)
COc1ccc(C2=NCC(=O)N(CC(=O)NCc3ccco3)c3sc4c(c32)CCCC4)cc1	none
CC1CN(C)C(C)(C)CC1(O)c1ccccc1 (stereo unspecified)	none
CC12CN3CC(C)(CN(C1)C3c1cccs1)C2O (stereo unspecified)	CYP2C19 inh 58
CSCCC(N=Cc1c(O)n(-c2ccc(Br)cc2)c(=O)[nH]c1=O)C(=O)OC(C)(C)C (stereo unspecified)	none (no result: CD11b adhes inh, Mac1 fbg enh)
C/C(=N/OC(=O)N(C)C)c1ncc(C(F)(F)F)cc1N1CCOCC1	none
COc1ccc2[nH]c(C)c(CCN3CCC(=O)C(C)C3C)c2c1 (stereo unspecified)	CYP2C19 inh 89, CYP2C9 inh 51
CN1CCN(c2nc3ccccn3c(=O)c2C=C2C(=O)N(C)C(=O)N(C)C2=O)CC1	none (no result: CYP2C19 inh, CYP2C19 activ, CYP2C9 inh, CYP2C9 activ)
Cn1cc(C(=O)c2ccccc2)c2ccccc21	CYP2C9 activ 2.9
Cn1ncnc2c(=O)n(C)c(=O)nc1-2	CYP2C19 inh 95, CD11b adhes inh 71, CYP2C9 inh 80
CN1CCc2nc3sc(C#N)c(N)c3c(-c3cccs3)c2C1	CYP2C9 inh 56
CSc1ccc(C(=O)C(C)(C)N2CCOCC2)cc1	CYP2C19 inh 92
COc1ccc(CN2CCN(c3ccccc3F)CC2)cc1O	CYP2C19 inh 74
CN(C)C(=O)Oc1ccc(OC(=O)N(C)C)cc1	none
CCCCCCN=Cc1c(O)n(C)c(=O)n(C)c1=O	none (no result: CD11b adhes inh, Mac1 fbg enh)
NC12CN3CN(CN(C3)C1)C2 (tested in a mixture with another compound)	CYP2C9 activ 2
COc1ccc(OP(=O)(Nc2ccccc2)Nc2ccccc2)cc1	CYP2C19 inh 83, CYP2C9 inh 69
Fc1ccccc1N1CCN(Cc2ccc3c(c2)OCO3)CC1	none
CCC(=O)c1cn(Cc2ccccc2C#N)c2ccccc12	CYP2C19 inh 76, CYP2C9 inh 52
CCCCN1CCC(C#N)(Nc2ccccc2)CC1	CYP2C19 inh 71
CCC(=NCC1CCCO1)c1c(O)n(-c2ccc(Cl)cc2)c(=O)[nH]c1=O (stereo unspecified)	none
CC1(C)CC(=O)C(C=NCCN2CCN(C(=O)Cc3ccc(Cl)cc3)CC2)=C(O)C1	CYP2C19 inh 90, CYP2C9 inh 63
COc1ccccc1N1CCN(Cc2ccc(Cl)cc2Cl)CC1	CYP2C19 inh 56
Cc1cc2c(C(F)(F)F)cc(=O)oc2c2c1NCCC2	CYP2C9 activ 2.4 (no result: CD11b adhes inh, Mac1 fbg enh)
CCC(=NCc1ccco1)c1c(O)n(-c2ccc(C)cc2)c(=O)[nH]c1=O	none
C/C(=N\N1CCN(C)CC1)c1c(O)n(Cc2ccccc2)c(=O)[nH]c1=O	none (no result: CYP2C19 inh, CYP2C19 activ, CYP2C9 inh, CYP2C9 activ)
CCC(=NCc1ccco1)c1c(O)n(-c2ccccc2)c(=O)[nH]c1=O	CYP2C19 inh 54
CN1CCc2nc(SCC(=O)OC(C)(C)C)c(C#N)cc2C1	CYP2C19 inh 71
CC(=NCc1ccco1)c1c(O)n(-c2ccccc2)c(=O)[nH]c1=O	CYP2C19 inh 56
Fc1ccccc1N1CCN(Cc2c(F)cccc2F)CC1	CYP2C19 inh 100, CYP2C9 inh 63
COCCOC(=O)c1c(C)oc2ccc(OC(=O)N(C)C)cc12	CYP2C19 inh 63
COCCNC(=O)c1c(NC(=O)c2ccco2)n(Cc2ccccc2)c2nc3ccccc3nc12	CYP2C9 inh 76
O=C(CNC1CCCCC1)N1CCC2(CC1)OCCO2	none
NC(=S)N/N=C/c1coc2ccccc2c1=O	none (no result: CYP2C19 inh, CYP2C19 activ, CYP2C9 inh, CYP2C9 activ)
CCn1cc(C(=O)c2cccs2)c2ccccc21	CYP2C9 activ 3.1
O=c1[nH]c(CN2CC=C(c3ccccc3)CC2)nc2cc(C(F)(F)F)ccc12	CYP2C9 inh 79
CCN(CC)C(=O)c1ccc(NC(=O)Cn2nc(C)c3ccccc3c2=O)cc1	CYP2C19 inh 66
CCC1CCCCN1CC(=O)c1ccc(OC(F)F)cc1 (stereo unspecified)	none (no result: CYP2C19 inh, CYP2C19 activ, CYP2C9 inh, CYP2C9 activ)
CC(C(=O)c1c[nH]c2ccccc12)N1CCSCC1 (stereo unspecified)	none (no result: CD11b adhes inh, Mac1 fbg enh)
CNC(=O)Oc1ccc2c(c1)C(=O)c1ccccc1CO2	CYP2C19 inh 61
CCOc1ccc(Br)c(C2(O)CC(C)N(C)CC2C)c1 (stereo unspecified)	none
CN1CCN(CCC(C#N)(c2ccccc2)c2ccccc2)CC1	none
Cc1cccc(C2=NCC(=O)N(CC(=O)NCc3ccco3)c3sc4c(c32)CCCC4)c1	CYP2C19 inh 51, CYP2C9 inh 59
CCOC(=O)CCN=Cc1c(O)n(-c2ccc(Br)cc2)c(=O)[nH]c1=O	none
N#Cc1ccccc1Cn1cc(C(=O)c2ccco2)c2ccccc21	CYP2C19 inh 66, CYP2C9 inh 56
CCC(C)N1Cc2ccccc2C1=N (stereo unspecified)	none
COCCCNC(=O)c1c(NC(=O)c2ccccc2Cl)n(Cc2ccccc2)c2nc3ccccc3nc12	none
CN1C(=O)C(=Cc2ccccc2Oc2ccc(Cl)c(F)c2)C(=O)N(C)C1=O	CYP2C9 inh 57 (no result: CD11b adhes inh, Mac1 fbg enh)
COc1ccc(-n2c(O)c(C(C)=NC3CC3)c(=O)[nH]c2=O)cc1	none
CN(C)C1=NC(N(C)C)=NP(N(C)C)(N(C)C)=N1	none
CN(C)CCN=Cc1c(O)n(-c2cccc(C(F)(F)F)c2)c(=O)[nH]c1=O	none
